Screening results from PubChem BioAssay.
D2 ag-1: agonists of human D2 dopamine receptor; HEK293 T-REx D2 cells, calcium flux agonist mode; activation, % at 2 µM; actives 0.53% (n = 340,000); AID 485358;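 active = activation over 3 SD above normal in the single-dose calcium agonist read, cut at about 30% in these data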
Target sequence (P14416 whole entry, looked up): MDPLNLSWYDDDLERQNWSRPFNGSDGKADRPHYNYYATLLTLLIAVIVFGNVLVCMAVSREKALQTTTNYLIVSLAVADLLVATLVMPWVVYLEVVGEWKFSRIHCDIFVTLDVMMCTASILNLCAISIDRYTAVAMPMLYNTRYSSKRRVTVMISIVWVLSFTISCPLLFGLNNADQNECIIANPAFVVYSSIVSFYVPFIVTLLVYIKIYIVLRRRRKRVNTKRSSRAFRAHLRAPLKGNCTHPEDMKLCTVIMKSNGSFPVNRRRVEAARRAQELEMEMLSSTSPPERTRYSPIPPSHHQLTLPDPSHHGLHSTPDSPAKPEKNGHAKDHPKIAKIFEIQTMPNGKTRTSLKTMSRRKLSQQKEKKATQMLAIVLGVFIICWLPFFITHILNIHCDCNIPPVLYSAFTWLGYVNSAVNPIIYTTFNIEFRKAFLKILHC
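In this primary screen, compounds producing a positive calcium signal within 180 s of addition to tetracycline-induced, force-coupled HEK293 Trex D2 cells are flagged; cells are dye-loaded with a no-wash calcium kit beforehand.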
D2 ag-2: agonists of human D2 dopamine receptor (beta-arrestin). DiscoveRx PathHunter D2 beta-arrestin, luminescence, 90 min; 100% = 57 uM dopamine signal. activation, % (test concentration not listed). actives 0.084% (n = 360,000); in the data active = activation above about 40%; inconclusive = between about 15% and that limit
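DiscoveRx PathHunter D2 beta-arrestin cells (2,100/well) attached overnight, then compound-stimulated 90 min at 37 C in HBSS/10 mM HEPES/0.1% Tween-20 buffer; beta-galactosidase complementation read by luminescence after 1 h at ambient temperature. Dopamine 57 uM final (EC100) as control.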
D2 PAM-1: D2 dopamine receptor (human) potentiation; P14416; potentiation, % at 10 µM; actives 0.34% (n = 340,000); HEK293 T-REx D2, calcium flux, EC20 dopamine potentiation;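 active = potentiation over 3 SD above the plate norm, cut at about 30% in these data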
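Calcium flux readout, no-wash dye, 1 read/s. Inducible HEK293 Trex D2 line, overnight 30 C. Compound alone 180 s (agonist flags), then EC20 dopamine, another 180 s to score potentiation.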
D2 antagonist: antagonists of human D2 dopamine receptor | P14416 | HEK293 TREx D2 cells, calcium flux, dopamine EC80 | inhibition, % at 10 µM | actives 2% (n = 340,000) | AID 485344; in the data active = inhibition above about 30%; inactive = below that, where a call was filed
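Antagonism is scored as inhibition of an EC80 dopamine-evoked calcium signal in a force-coupled, tetracycline-inducible HEK293 T-REx D2 line, with compound present 180 s before agonist.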
D2 PAM-2: potentiates the human D2 dopamine receptor allosterically; actives 0.23% (n = 360,000); P14416; DiscoveRx D2 beta-arrestin cells, luminescence, 90 min; 100% = 57 uM dopamine signal; potentiation, % (no concentration beside the values); in the data active = potentiation above about 50%; inconclusive = mostly about 30% to 49%
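PathHunter beta-arrestin assay in DiscoveRx D2 cells. Compounds were added with an EC20 of dopamine (50 nM final) for 90 min at 37 deg C. Luminescence was read 1 h after detection reagent, with 57 uM dopamine as the EC100 control.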
Each line names hits and unclear results; the compound was inactive in the other large screens. In the library only some 2.4% were active in any assay of this set; here they are far more common.

CCC(C)(C)C(=O)Nc1nnc(CCc2ccccc2)s1	D2 antagonist 43.8
Cc1ccc(/C=N/NC(=O)c2ccc(N(C)S(=O)(=O)c3ccccc3)cc2)cc1	D2 antagonist 48
Cc1ccc(CCNC(=O)CCS(=O)(=O)c2cc3c(cc2C)NC(=O)CO3)cc1	D2 antagonist 43
Cc1cccc(Nc2nc(N)nc(CN3CCN(c4ccccc4F)CC3)n2)c1	none (no result: D2 ag-1, D2 PAM-1, D2 antagonist)
CC(NC(=O)CSc1nnc(-c2cccc(S(=O)(=O)N3CCCCC3)c2)o1)C12CC3CC(CC(C3)C1)C2 (stereo unspecified)	D2 PAM-2 58 (no result: D2 ag-1, D2 antagonist)
Cc1nc2c3ccccc3n(CCN3CCCCC3)c2s1	D2 antagonist 40 (no result: D2 ag-2, D2 PAM-2)
Cc1ccc(/C(N)=N/OC(=O)c2ccco2)cc1	D2 PAM-2 55.7
COCCCNC(=O)c1cc2n(n1)CCCN(Cc1ccc(C)cc1)C2=O	none (no result: D2 ag-2, D2 antagonist, D2 PAM-2)
CCCCn1c(N)nc2ccccc21	D2 antagonist 30.7
Cc1cc(-c2ccc(C)c(S(=O)(=O)NCCC(C)N3CCCCCC3)c2)on1 (stereo unspecified)	none
CCN(C(=O)c1cnc(N2CCN(c3ncccn3)CC2)c2ccccc12)c1cccc(Cl)c1	D2 antagonist 46
CCCCCCNC1=NCCS1	none (no result: D2 ag-1, D2 PAM-1, D2 antagonist)
O=C1CSC(=S)N1	none
COc1ccccc1CCC(=O)OCC(=O)Nc1cc(S(=O)(=O)N2CCOCC2)ccc1C	D2 antagonist 33
CCC(=O)Nc1nc2ccc(NC(=O)c3cc(OC)c(OC)c(OC)c3)cc2s1	D2 PAM-1 31
Cc1ccc(S(=O)(=O)C2(C(=O)NC3CCCCC3C)CC2)cc1 (stereo unspecified)	none
C/C(=N\NC(=O)OC(C)(C)C)c1ccccc1Br	none
COc1ccc(Cl)c(N2CCN(CCCNC(=O)Nc3ccc(C)cc3)CC2)c1	D2 antagonist 36
COc1cc(CC(=O)OCC(=O)c2c[nH]c3ccccc23)cc(OC)c1OC	none
CSc1cccc(NC(=O)C2CCN(S(=O)(=O)c3cnc[nH]3)CC2)c1	none
O=C(CCN1CCN(Cc2ccccc2)CC1)Nc1ccc(OCc2ccccc2)cc1	D2 antagonist 42
COc1ccc(CCNC(=O)c2cn(C)c3ccc(S(=O)(=O)N4CCOCC4)cc3c2=O)cc1OC	D2 antagonist 39.6
COc1cc(-c2cc(C(=O)Nc3ccccc3N3CCOCC3)c3ccccc3n2)cc(OC)c1OC	D2 PAM-1 33
Cc1ccc(S(=O)(=O)NCC(=O)Nc2cccc([N+](=O)[O-])c2)cc1	none
O=C1CCC(C(=O)OC(C(=O)Nc2cc(Cl)cc(Cl)c2)c2ccccc2)=NN1 (stereo unspecified)	D2 antagonist 33
CC(C)CNS(=O)(=O)c1ccc(OCC(=O)Nc2ccc3c(c2)OCCO3)cc1	none
Cc1oc(-c2ccc(Cl)cc2)nc1CSCC(=O)NC1CCN(Cc2ccccc2)CC1	D2 antagonist 56.4
CC1(C)C(C=C(Cl)Cl)C1C(=O)N/N=C/c1ccccc1F (stereo unspecified)	D2 antagonist 60
Nc1nc(N2CCN(C(c3ccccc3)c3ccccc3)CC2)n[nH]1	none
CCN1CCN(c2ccc(S(=O)(=O)N3CCCCC3)cc2NC(=O)c2ccc([N+](=O)[O-])s2)CC1	D2 ag-2 inconclusive, D2 PAM-2 74
O=C1CN(S(=O)(=O)c2ccccc2)CC(=O)N1CCc1ccccc1	none
Cc1cccc(NC(=O)CN2C(=O)C(c3ccccc3)=NC23CCC(C)CC3)c1 (stereo unspecified)	none (no result: D2 ag-2, D2 antagonist, D2 PAM-2)
NC(=NCc1ccccc1)c1cccc([N+](=O)[O-])c1	none
O=C(NC(=S)NCc1ccccc1)c1ccccc1	D2 antagonist 36
O=C(NCC(=O)N1CCN(Cc2ccccc2)CC1)c1cccs1	none (no result: D2 ag-1, D2 PAM-1, D2 antagonist)
CCOC(=O)N1CCN(C(=O)c2ccc(NS(=O)(=O)c3ccc(F)cc3)cc2)CC1	D2 PAM-2 inconclusive
O=C(Nc1ccn(-c2ccccc2)n1)c1ccc(Cl)cc1	D2 antagonist 63
Cc1ccc(S(=O)(=O)N(C)C)cc1NC(=S)NC(C)CCC(C)C (stereo unspecified)	D2 antagonist 77.4
O=C(CC(=O)NCc1ccc(Cl)cc1)NCc1ccc(Cl)cc1	none
COc1ccc(-c2noc(CN(C(=O)COc3cc(C)c(Br)c(C)c3)C(C)C)n2)cc1	none (no result: D2 ag-2, D2 antagonist, D2 PAM-2)
